# TDP-43 tox inh: TDP-43 toxicity inhibition in yeast. yeast TDP-43 toxicity rescue, BacTiter-Glo growth, 24 h. Potency, µM (series often up to 46.1 µM), hits mostly activators. hit rate 0.45% among 45,000. AID 1347073; active means well fitted activation curve with a large enough effect; further: 0% is about no effect; nearly all actives have a fitted effect of over 55% in size
#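 TDP-43-expressing yeast, pregrown in raffinose, seeded at OD600 0.02 in galactose medium with compound for 24 hr at 30 deg C. Growth read by BacTiter-Glo luminescence, so rescue of toxicity appears as activation.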
# Numbers without * were called inactive; i = inactive. This is one part of a sample in which hits are shown more often than they occur. Potency means the concentration at half of the fitted maximal effect.
SMILES,TDP-43 tox inh
CCOc1cccc(C(=O)NC(=S)Nc2cccc(C)c2)c1,20µM*
CC(=O)Nc1ccc(OCCOc2ccccc2C(C)=O)cc1,i
O=C(Nc1ccc(C(=O)O)cc1)/C(=C\c1ccccc1)NC(=O)c1ccccc1,i
O=C(Nc1ccc(N2CCOCC2)cc1)c1cc2c(s1)CCCCC2,16µM*
O=C(NCCCNC(=O)c1cccnc1)c1ccc(Cl)cc1,i
CC(C)Oc1ccc(C(=O)Nc2ccc(NC(=O)c3ccco3)c(Cl)c2)cc1,i
Cc1ccc(S(=O)(=O)Nc2c(C)nc3nc[nH]n3c2=O)c(C)c1,i
CCOc1ccc(NC(=O)CNC(=O)COc2ccccc2)cc1,i
CCOc1cc(-c2nc3ccccc3s2)ccc1O,22µM*
CN(C)CCCOc1ccc(-c2cc3nc(NCc4cccnc4)n(C)c(=O)c3s2)cn1,i
O/N=C/c1ccccc1Oc1ccc(Cl)cc1,18µM*
Clc1ccsc1-c1ccnc(-n2cccc2)n1,i
Cc1ccc(NC(=S)N2CCN(C(=O)c3ccccc3)CC2)c(C)c1,i
Cc1noc(NS(=O)(=O)c2ccc(N/C=C\C(=O)c3cccs3)cc2)c1C,i
CC(=O)Nc1ccc(NC(=O)COC(=O)c2ccc([N+](=O)[O-])o2)cc1,i
COc1ccc(-c2csc(C(C)(O)c3cccc(F)c3)n2)cc1 (stereo not drawn),14µM*
Cc1ccc(S(=O)(=O)NCC(c2ccccc2)N2CCCCC2)cc1 (stereo not drawn),i
COc1ccc(NS(=O)(=O)c2cc(NC(=O)CCSc3ccccc3)ccc2OC)cc1,i
CCNC(=O)NC(C(=O)OC)C12CC3CC(CC(C3)C1)C2 (stereo not drawn),i
Cc1ccc(-c2nc(Cl)nc3ccccc23)cc1,i
COc1ccc(-c2nnc(SCC(=O)c3ccc[nH]3)n2-c2ccccc2)cc1,i
COc1ccc(C)cc1NC(=O)c1sc2nc(C)nc(N3CCOCC3)c2c1C,i
O=C(Cn1cc(C(F)(F)F)ccc1=O)N1CCCc2ccccc21,i
Cn1c(CNC(=O)c2ccccc2F)nnc1SCC(=O)N1CCN(c2ccccc2)CC1,i
CC(=O)Nc1ccc(NC(=O)C2Cc3c(-c4cccc(C(C)=O)c4)ccnc3O2)cc1 (stereo not drawn),i
SMILES,TDP-43 tox inh
Cc1cccc2c(CCNC(=O)c3ccc([N+](=O)[O-])cc3)c[nH]c12,i
COc1ccccc1C1CC(c2cccs2)=NN1C(=O)CCC(=O)O (stereo not drawn),i
CSCC(=O)N1CCCC(CNC(=O)c2ccccc2Cl)C1 (stereo not drawn),i
CCCCCCn1c(=O)c(Cc2ccccc2)c(O)c2ccccc21,i
COc1ccc2nc(NC(=O)Nc3ccccc3OC)sc2c1,i
CNC(=O)NC(=O)CSc1nc2sccc2c(=O)n1-c1ccccc1,i
O=S(=O)(NCCC(c1ccc(F)cc1)c1ccco1)c1ccccc1 (stereo not drawn),18µM*
COc1ccc(OCCC(=O)NC2CCCCC2)cc1,i
COc1cc(/C=C(\C#N)C(=O)Nc2cccc3ncccc23)cc(OC)c1OC,i
Cc1ccc(C)c(C(O)c2ncc(-c3ccc(F)cc3)[nH]2)c1 (stereo not drawn),i
CC(=O)N1N=C(C)CC1c1ccc(OCc2ccccc2)cc1 (stereo not drawn),i
Cc1oc(-c2cccs2)nc1CN1CCC(C(=O)N2CCCC2)CC1,i
Cc1nc2ccccc2nc1OCC(=O)NCC(F)(F)F,i
COc1ccc(OC)c(NC(=O)c2cc3c(cc2Cl)N2CCCCCC2=NS3(=O)=O)c1,i
O=S(=O)(c1cccc(-c2nnc(SCc3ccc(Cl)cc3)o2)c1)N1CCCCC1,i
COc1cccc(/C=N/NC(=O)N/N=C/c2cccc(OC)c2O)c1O,i
O=C(O)Cc1sc(Nc2ccc(Cl)cc2)nc1-c1cccs1,i
Brc1ccc(CSc2nnc(-c3cccnc3)o2)cc1,13µM*
CC(O)(c1cccc(F)c1)c1nc(-c2cccc(F)c2)cs1 (stereo not drawn),i
COc1cc2c(cc1OC)CN(C(=O)c1ccc(S(=O)(=O)N3CCCCC3)cc1)CC2,i
CCN1CCN(CC(O)COc2ccc(C)c(C)c2)CC1 (stereo not drawn),i
CCn1c(C)nc2cc(C(=O)N/N=C/c3cccc(OC)c3O)ccc21,i
Cc1nc(-c2cccc(S(=O)(=O)N3CCCCC3)c2)cs1,i
Cc1ccc(C2CC(c3cccs3)=NN2C(=O)CCl)cc1 (stereo not drawn),13µM*
O=C(CCCSc1nc2ccccc2s1)NCc1ccc2c(c1)OCO2,13µM*
SMILES,TDP-43 tox inh
COc1ccc(Nc2nc3cc(-c4ccccc4C)sc3c(=O)n2C)cc1OC,20µM*
Cn1cc(/C=N/NC(N)=S)c2ccccc21,i
Cc1ccc(-c2csc3nc(SCC(=O)N(C)C)n(Cc4ccccc4)c(=O)c23)cc1,i
O/N=C/c1ccc(OCc2ccccc2)c(Cl)c1,10µM*
CCCN(CC(=O)Nc1ccccc1Br)CC(=O)Nc1ccc(F)c(F)c1F,11µM*
COc1ccc(C(=O)NC(=S)NNC(=O)c2c(-c3ccccc3)noc2C)cc1OC,13µM*
